# In the library only some 6% were active in any assay of this set; here they are far more common.
# D1 agonist = human D1 receptor agonism | AID 504660 | 360,000 tested, 1% active | activation, % at 2 µM | P21728 | HEK293 T-REx D1 cells, calcium flux, agonist mode; in the data active means activation above about 30%; further: 0% is about no effect
# Target sequence (P21728 whole entry, looked up): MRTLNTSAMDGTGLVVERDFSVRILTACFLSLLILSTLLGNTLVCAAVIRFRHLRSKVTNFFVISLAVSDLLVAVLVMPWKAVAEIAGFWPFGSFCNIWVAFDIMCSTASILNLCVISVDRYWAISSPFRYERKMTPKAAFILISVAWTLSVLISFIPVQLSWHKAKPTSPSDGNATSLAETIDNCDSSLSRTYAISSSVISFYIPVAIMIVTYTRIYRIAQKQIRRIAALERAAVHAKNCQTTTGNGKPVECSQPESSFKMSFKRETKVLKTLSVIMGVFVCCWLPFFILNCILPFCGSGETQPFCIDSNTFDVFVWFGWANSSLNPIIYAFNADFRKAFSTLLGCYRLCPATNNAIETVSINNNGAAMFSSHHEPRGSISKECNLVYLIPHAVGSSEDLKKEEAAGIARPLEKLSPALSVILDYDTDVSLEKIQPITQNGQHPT
#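 Tetracycline-induced HEK293 TREx D1 cells, force-coupled to calcium signalling, were dye-loaded with a no-wash calcium kit. Compound was pin-added after a 10 s baseline. Fluorescence was read kinetically at 1 cycle/s for 180 s, with calcium rises flagged as agonism.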
# D1 antag = blocks dopamine activation of the human D1 receptor; P21728; HEK293 TREx D1 cells, calcium flux, dopamine EC80; active compounds read low; activity change, negative = inhibition, % at 10 µM; 360,000 tested, 3.2% active; AID 504652; in the data active means activity change below about -30%; further: on the % scale 0 is the no-effect control and ±100 the full control effect
#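 Inducible Hek293 Trex D1 cells (tetracycline, overnight, 30 C). Calcium dye 30–90 min RT. Antagonist mode: EC80 dopamine added after 180 s compound read.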
# D1 PAM = human D1 dopamine receptor positive modulation; HEK293 TREx D1 cells, calcium flux, dopamine EC20 potentiation; potentiation, % at 10 µM; 360,000 tested, 0.036% active; in the data active means potentiation above about 30%; further: 0% is about no effect
# DRD3 agonist = D3 dopamine receptor (human) agonism. P35462. D3R DiscoveRx beta-arrestin cells, luminescence, 90 min. max activation, %. 410,000 tested, 0.58% active. AID 652048; in the data active means max activation above about 30%; further: 0% is about no effect
#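 Agonist mode: compounds and dopamine controls were applied to plated cells for 90 min at 37 degrees C after an overnight attachment at 1500 cells/well. Luminescent read-out followed 30 - 60 minutes at room temperature with DiscoveRx detection reagent.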
# D3 antag = D3 dopamine receptor (human) antagonism; P35462; D3R cells, DiscoveRx beta-arrestin luminescence, antagonist mode; active compounds read low; max response, negative = inhibition, %; 360,000 tested, 2.5% active; in the data active means max response below about -50%; inconclusive means no clear call, values can overlap the other calls; further: on the % scale 0 is the no-effect control and ±100 the full control effect
#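 Cells expressing the human receptor were seeded at 1500 cells/well, incubated overnight at 37 degrees C in 5% CO2, then exposed to library compounds with dopamine controls for 90 minutes at 37 degrees C before luminescent detection.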
# * hit, by the source's call; u = inconclusive; x = no result given.
SMILES,D1 agonist,D1 antag,D1 PAM,DRD3 agonist,D3 antag
Cc1ccc(-c2ccc(S(=O)(=O)NCC3CCCO3)cc2)cc1 (stereo unspecified),8.4,-31.6*,-6.0,2.2,15.0
CC(NC(=O)C1CCC(CNS(=O)(=O)c2ccccc2)CC1)c1ccccc1 (stereo unspecified),11.1,-40.6*,-7.5,-3.9,5.7
COCCCN1C(=O)C(CC(=O)NCCCN(C)C)CC(C(=O)N2CCOCC2)=C1C (stereo unspecified),x,x,x,95.3*,1.0
COCCN(C(=O)COC(=O)c1cccnc1Cl)c1c(N)n(Cc2ccccc2)c(=O)[nH]c1=O,1.2,14.0,-4.9,-3.1,-10.0
CC(=O)Nc1ccc(N2CCC(C)CC2)c([N+](=O)[O-])c1,-1.3,5.2,-1.3,7.5,-8.2
Cc1cc(C)cc(NC(=S)N(CCCN2CCN(C)CC2)Cc2cccs2)c1,11.0,-1.6,-5.6,-9.2,5.4
Nc1nc(N2CCN(Cc3ccccc3)CC2)n[nH]1,2.6,-0.5,1.6,51.2*,20.5
COc1cc(/C=C(\C#N)c2ccccn2)cc(OC)c1O,38.0*,1.7,-0.9,-3.1,-12.9
CCC[C@@H](CN1CCC[C@H]1CN1C(N)=NC[C@@H]1Cc1ccccc1)N1C[C@@H]([C@H](C)CC)N(CCCC2CCCC2)C1=N,x,x,x,-38.8,-97.1*
O=C(Nc1ccccc1N1CCCC1)c1cccc(S(=O)(=O)N2CCOCC2)c1,1.6,9.3,-7.9,0.1,-7.3
Cc1ccc(-n2ncc3c(Nc4cccc(C)c4)ncnc32)cc1,4.5,-33.2*,-9.0,-8.7,x
O=C(Nc1ccccc1)Nc1ccc(Cl)c([N+](=O)[O-])c1,31.9*,-46.2*,-9.7,-6.0,-0.3
O=C(COc1ccc(Cl)cc1)NCc1n[nH]c(=O)c2ccccc12,0.3,3.6,-5.1,2.6,-4.3
C1CCN(CCC2CCCCN2)CC1 (stereo unspecified),x,x,x,-6.1,20.0
O=C(Nc1ccccc1N1CCN(C(=O)c2ccccc2)CC1)c1ccccc1Cl,1.7,-44.9*,-5.7,0.7,16.8
CC1CCCCN1S(=O)(=O)c1ccc(C(=O)Nc2sc3c(c2C(N)=O)CC(C)(C)NC3(C)C)cc1 (stereo unspecified),18.7,-10.3,-2.1,-12.9,x
CCOC(=O)c1cc(-c2ccccc2)n(-c2cccc(C(=O)Nc3ccc(OC)cc3)c2)c1C,7.3,-8.2,-6.5,-0.5,x
COc1ccccc1N1CCN(CC(O)COc2cc(C)cc(C)c2)CC1 (stereo unspecified),7.8,-17.8,-3.4,-31.2,x
COc1cccc(-c2cc(C(=O)NCCc3ccc(C)cc3)[nH]n2)c1,8.6,-70.3*,-2.9,-2.4,x
CCCCNc1ccc2c3c(cccc13)C(=O)N(CCCC)C2=O,700.2*,-70.6*,4.3,16.1,17.6
CC1=C(C(=O)Nc2ccc(C)cc2C)C(c2cccs2)n2nc(SCc3ccc(Cl)cc3)nc2N1 (stereo unspecified),0.4,-1.6,-1.5,6.9,x
Cc1ccc(N2CCN(C(=O)c3cc(S(=O)(=O)N4CCCCC4)c[nH]3)CC2)c(C)c1,0.1,1.9,4.8,-4.7,x
CC(C)N=c1scc(-c2cccs2)n1/N=C/c1ccc(O)c(O)c1O,8.3,-5.8,-3.2,64.0*,49.4
CCOC(=O)C[C@@H]1OC[C@H](C(C)C)N1S(=O)(=O)c1ccc(C)cc1,x,x,x,-4.8,-17.6
CCCOc1ccc(C(=O)NNC(=S)NC(C)=O)cc1,0.6,-33.9*,-0.1,3.4,14.8
SMILES,D1 agonist,D1 antag,D1 PAM,DRD3 agonist,D3 antag
COc1ccc(-n2c(=S)[nH]c3cc(C(=O)Nc4ccc(C)c(F)c4)ccc3c2=O)c(OC)c1,3.0,-14.9,-3.1,-0.1,u
CCC1CCCCN1c1nc(-c2cccc(OC)c2O)nc2ccccc12 (stereo unspecified),0.3,35.6,9.3,31.5*,28.1
COc1ccc(-c2nn(-c3ccc(F)cc3F)c3c2cnc2ccc(F)cc23)cc1,2.7,9.1,-0.1,1.7,x
CCOc1ccc(CCNC(=O)COC(=O)c2ccc(S(=O)(=O)N3CCCC3)cc2)cc1OCC,3.9,-37.5*,-3.5,3.8,17.8
COc1ccc(OC)c(NC(=O)c2cc3c(s2)-c2ccccc2SC3)c1,4.8,5.4,-2.5,0.4,x
NS(=O)(=O)Nc1cccc2cccnc12,0.3,3.3,4.5,x,x
CCOc1ccc(-c2[nH]nc3c2C(c2cccnc2)C(C#N)=C(N)O3)cc1 (stereo unspecified),0.4,-12.0,-2.2,-1.3,-51.0*
CC(C)(C)c1ccc(C(=O)NCC(=O)OC(C(=O)Nc2cc(C(F)(F)F)ccc2Cl)c2ccccc2)cc1 (stereo unspecified),2.5,-11.1,12.2,x,x
O=c1cc(-c2ccccc2)nc(SCc2ccccc2)[nH]1,1.4,14.3,6.2,8.7,-54.8*
CC(CCc1ccccc1)NC(=O)CN(C)Cc1ccc(F)cc1 (stereo unspecified),2.1,-2.0,-1.2,-12.5,-5.1
O=C(NCCSCc1c(F)cccc1Cl)C1CCN(S(=O)(=O)Cc2ccccc2)CC1,-0.7,-5.0,0.8,4.5,x
NC(=O)COc1ccc(=O)n(-c2ccccc2)n1,3.0,-42.2*,x,4.9,24.3
COc1cccc(NC(=O)CN(C)C(=O)/C=C/c2ccc(S(=O)(=O)N3CCCCCC3)cc2)c1,x,x,x,5.5,1.4
Fc1ccc(N2CCN(c3nc4ccccc4c4nc(-c5ccccc5)nn34)CC2)cc1,0.8,7.0,0.5,6.9,x
Cc1cc(C)cc(NC(=O)OCCN2CCN(Cc3ccccc3)CCC2=O)c1,-3.7,-32.3*,-6.5,-3.4,10.4
Oc1cnc2ccccc2c1CN1CCOCC1,4.4,3.7,-0.6,-3.3,-77.5*
CCc1cc(C(=O)Cc2cnn(-c3ccccc3)c2)c(O)cc1O,38.1*,0.0,-6.6,-6.6,-13.1
COC(=O)c1scc(-c2ccc(C)cc2)c1S(=O)(=O)Nc1cc(Cl)ccc1C,1.5,2.1,-3.7,-10.1,x
CSc1ccc(C(=O)C2CCCN(C(=O)c3cccnc3SC)C2)cc1 (stereo unspecified),9.7,-31.8*,2.2,10.8,54.2
CCC(=O)OCc1c(C(F)(F)F)nn(C)c1Sc1ccc(Cl)cc1,18.6,-33.1*,-1.8,-0.8,u
CCC1(c2ccccc2)NC(=O)N(CC(=O)Nc2cc(S(=O)(=O)N3CCCCC3)ccc2OC(C)C)C1=O (stereo unspecified),-2.4,9.3,-2.9,-1.5,0.7
CC(C)(C)OC(=O)NCCCC[C@@H](C(=O)N1CCN(C(=O)OC(C)(C)C)CC1)n1cc(CCC(=O)O)nn1,-1.2,-18.2,1.1,38.3*,12.5
CC(C)Nc1ccc(-c2nc(-c3ccco3)no2)cc1[N+](=O)[O-],0.1,-8.6,-0.8,-13.6,x
N#CC1=C(N)Oc2cc(O)ccc2C1c1cccnc1 (stereo unspecified),1.8,-3.1,-6.5,-0.9,2.5
CCNC(=O)C1(C)CCCN(Cc2csc(-c3ccc(Cl)cc3)n2)C1 (stereo unspecified),x,x,x,-14.0,-19.7

# Assay outcomes deposited in PubChem by National Center for Advancing Translational Sciences (NCATS).
